# Test results published in PubChem BioAssay (NCATS).
# Results filed as inconclusive are left out. A number with no mark means an inactive call. The call rests on the fitted dose curve; in most records, active means well fitted inhibition curve with a large enough effect; inconclusive means small, poorly fitted or top-dose-only effect; inactive means flat fitted curve, though single readings scatter.
# Target: Calcium and integrin-binding protein 1 (Homo sapiens) (UniProt Q99828)
# Experiment: Primary qHTS for Identification of Calcium Integrin Binding Protein 1 (CIB1) Competitor (AID 1508620);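 further: GST tagged CIB1 binding a fluorescein labelled alphaIIb integrin peptide tracer; top concentration of the series differs between compounds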
# Settings: CIB1-GST / FITC-alphaIIb peptide fluorescence polarization; series mostly up to 114 µM; activity change, negative = inhibition: at the top concentration
# In short: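 Fluorescence polarization competition: CIB1-GST (1 uM final) preincubated with compound 15 min at room temperature, then FITC-labeled alphaIIb peptide (100 nM final) added for another 15 min. Polarization read at Ex 480/Em 540.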
# On the % scale 0 is the no-effect control and ±100 the full control effect.
# Calcium and integrin-binding protein 1 (Homo sapiens), sequence (Q99828 whole entry, looked up): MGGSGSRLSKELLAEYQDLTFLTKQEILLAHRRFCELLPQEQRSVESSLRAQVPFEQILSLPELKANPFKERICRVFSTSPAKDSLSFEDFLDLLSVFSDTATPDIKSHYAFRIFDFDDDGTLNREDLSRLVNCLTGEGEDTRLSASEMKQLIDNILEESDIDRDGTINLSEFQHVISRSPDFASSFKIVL
row,Structure (SMILES),"activity change, negative = inhibition [%]"
1,Cc1cc(CNc2ncnc3ccc(-c4ccc5c(c4)OCO5)cc23)c(C)o1,-4.9
2,CS(=O)(=O)N1CCN(c2nc(-c3ccc(Br)cc3)cs2)CC1,1.11
3,COc1ccc(C2c3c(ncn(Cc4ccccc4)c3=N)Oc3ccc4ccccc4c32)cc1OC (configuration not stated),2.88
4,Cc1cc(C)nc(NC(=S)N2CCN(c3nccc(C(F)(F)F)n3)CC2)c1,-12.7
5,Cn1c2cc(B(O)O)sc2c2cnn(Cc3c(F)cccc3Cl)c(=O)c21,3.07
6,C#CCOc1cc(C2=Nn3c(nnc3-c3cccc(OCC(C)=O)c3)SC2)ccc1OC,-2.43
7,c1cc2c(cc1CNc1ccc(N3CCCCC3)cc1)OCO2,-8.68
8,Cc1c(C(=O)NCC2CCCO2)[nH]c2c1C(=O)CC(c1ccco1)C2 (configuration not stated),-3.97
9,CCc1nnc(-c2cnn(C)c2N)n1CCCn1ccnc1,-0.903
10,NC(=O)C1CCN(c2nc(-c3ccc(Cl)cc3)cs2)CC1,8.47
11,Cc1cccc(-c2ccc3ncnc(NCc4cccnc4)c3c2)c1,5.01
12,O=S1(=O)N=C(Sc2ccc3c(c2)OCCO3)c2ccccc21,-6.66
13,Cc1nc(C2=NC(c3ccccc3Cl)C3=C(CCCC3=O)N2)cs1 (configuration not stated),-11.2
14,O=C(CN1C(=O)N/C(=C\c2cccn2-c2cccc(C(=O)O)c2)C1=O)Nc1ccc(Cl)cc1,-2.55
15,Cc1cc(NS(=O)(=O)Cc2ccc(NC(=O)Cc3ccc(Cl)c(Cl)c3)cc2)no1,-19
16,COc1cc(OC)cc(N2CCN(C(=S)Nc3cc(C)cc(C)n3)CC2)c1,-2.1
17,COc1cccc(OC2=NS(=O)(=O)c3ccccc32)c1,1.77
18,O=S(=O)(c1ccc2c(c1)OCCO2)N1CCN(S(=O)(=O)c2ccc3nc(Cl)c(Cl)nc3c2)CC1,-7.19
19,Cc1cc(C)nc(NC(=S)N2CCN(c3cccc4nccn34)CC2)c1,-6.15
20,O=C1CCCC2=C1C(c1cccnc1)N=C(Nc1nc3ccccc3o1)N2 (configuration not stated),-14.6
21,Cc1ccnc(NC(=S)N2CCN(c3ccc(C(F)(F)F)cc3)CC2)c1,-13
22,C#CCOc1ccc(C(C)=O)cc1-c1nnc2n1N=C(c1ccc(OC)c(OC)c1)CS2,1.77
